From PubChem BioAssay
The sample as a whole holds a higher share of hits than the screen did.
KDM5B inh: inhibitors of human KDM5B histone demethylase. Potency, µM (series often up to 57.7 µM), actives largely listed as inhibitors. AID 1347165. Q9UGL1. 220,000 tested, 2.6% active. KDM5B demethylase, FDH-coupled NADH fluorescence (FDH is formaldehyde dehydrogenase); active = well fitted inhibition curve with a large enough effect; also: 0% is about no effect; nearly all actives have a fitted effect of over 70% in size
Target sequence (Q9UGL1 whole entry, looked up): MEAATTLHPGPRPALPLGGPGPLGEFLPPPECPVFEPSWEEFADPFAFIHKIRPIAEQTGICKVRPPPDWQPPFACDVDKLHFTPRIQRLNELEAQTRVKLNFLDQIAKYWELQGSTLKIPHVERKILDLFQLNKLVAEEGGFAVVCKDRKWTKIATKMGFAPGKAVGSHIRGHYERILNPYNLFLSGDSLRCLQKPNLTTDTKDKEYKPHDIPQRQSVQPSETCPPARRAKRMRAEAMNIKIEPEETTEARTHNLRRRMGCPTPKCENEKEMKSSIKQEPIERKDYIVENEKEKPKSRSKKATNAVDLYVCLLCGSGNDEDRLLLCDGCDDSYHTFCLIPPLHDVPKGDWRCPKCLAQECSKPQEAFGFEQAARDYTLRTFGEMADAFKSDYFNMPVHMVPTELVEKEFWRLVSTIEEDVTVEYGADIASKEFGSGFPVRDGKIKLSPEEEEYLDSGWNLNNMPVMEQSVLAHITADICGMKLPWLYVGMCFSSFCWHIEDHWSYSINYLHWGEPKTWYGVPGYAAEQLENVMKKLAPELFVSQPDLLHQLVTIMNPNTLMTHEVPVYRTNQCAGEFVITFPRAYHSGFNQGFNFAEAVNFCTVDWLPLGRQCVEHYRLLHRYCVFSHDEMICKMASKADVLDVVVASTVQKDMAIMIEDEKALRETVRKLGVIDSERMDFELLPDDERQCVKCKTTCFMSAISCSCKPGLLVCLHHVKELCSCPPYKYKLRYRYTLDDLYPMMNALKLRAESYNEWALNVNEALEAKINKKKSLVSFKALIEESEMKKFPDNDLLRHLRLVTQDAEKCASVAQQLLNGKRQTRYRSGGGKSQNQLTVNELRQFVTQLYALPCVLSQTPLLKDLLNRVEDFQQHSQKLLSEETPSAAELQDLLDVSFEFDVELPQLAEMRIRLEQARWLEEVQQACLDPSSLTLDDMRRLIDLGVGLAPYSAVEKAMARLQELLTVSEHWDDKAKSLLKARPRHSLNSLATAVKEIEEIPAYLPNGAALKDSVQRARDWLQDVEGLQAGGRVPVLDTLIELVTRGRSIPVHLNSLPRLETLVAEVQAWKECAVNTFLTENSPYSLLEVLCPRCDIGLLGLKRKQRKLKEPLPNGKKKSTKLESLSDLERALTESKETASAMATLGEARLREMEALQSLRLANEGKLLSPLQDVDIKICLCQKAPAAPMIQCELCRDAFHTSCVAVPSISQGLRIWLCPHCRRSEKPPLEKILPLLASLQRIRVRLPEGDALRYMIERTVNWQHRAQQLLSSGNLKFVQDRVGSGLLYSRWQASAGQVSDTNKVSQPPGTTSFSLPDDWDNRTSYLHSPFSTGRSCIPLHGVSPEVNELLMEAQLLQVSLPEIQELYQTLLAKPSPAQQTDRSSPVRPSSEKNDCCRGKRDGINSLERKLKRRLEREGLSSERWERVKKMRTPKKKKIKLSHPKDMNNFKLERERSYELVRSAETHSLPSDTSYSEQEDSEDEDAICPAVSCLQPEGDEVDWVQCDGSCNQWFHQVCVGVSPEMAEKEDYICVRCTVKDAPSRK
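Compound dilutions met 200 nM (final) KDM5BΔAP for 10 min at room temperature before substrate addition. The substrate mix held 12.5 µM H3K4me3 with cofactors 25 µM α-ketoglutarate and 50 µM Fe²⁺. NADH signal gain over 30 min defined activity.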
* hit, by the source's call. Potency is read from the fitted curve at half-maximal effect.

`CC(C)c1nc2c(c(-c3ccc(O)cc3)n1)CN(Cc1ccc(F)cc1)CC2` gave KDM5B inh inactive.
COc1cc2c(cc1OC)C(C[C@H]1CN(S(=O)(=O)c3ccccc3)CC[C@H]1CC(=O)O)=NCC2 was read as KDM5B inh 25.1µM*.
Cn1ccc(NC(=O)C2(C)CCc3cnc(NCc4ccccc4)nc32)n1 (centres undefined) was read as KDM5B inh 35.5µM*.
For CC(C)CN[C@H]1CO[C@H]2[C@@H]1OC[C@@H]2Nc1nccc(-c2cccs2)n1 the results were KDM5B inh 31.6µM*.
Screening O=C(Nc1ccc(N2CCCCC2)c2ccncc12)C1CCN(C(=O)C2CC2)CC1 returned KDM5B inh inactive.
Screening CCOCC1(C)COc2ccc(C(=O)NCCc3ccccc3)cc2N1 (centres undefined) returned KDM5B inh 39.8µM*.
For Cc1ccc(CCC(=O)N[C@H](C2CCNCC2)C2CC(O)C2)cc1C (some centres undefined) the results were KDM5B inh inactive.
`CC1Cc2nc(SCC(=O)N3CCCC3)n(-c3ccc(F)cc3)c(=O)c2S1` (centres undefined) gave KDM5B inh inactive.
Screening COc1ccc(C(C)NC(=O)C2CCN(C(=O)c3ncn4c3COC(c3ccccc3)C4)CC2)cc1 (centres undefined) returned KDM5B inh inactive.
`COCCN1C(=O)c2ccccc2C(C(=O)NCc2ccc(OC)cc2)C12CCCC2` (centres undefined) gave KDM5B inh inactive.
`c1cncc(-c2nc3ncccc3[nH]2)c1` gave KDM5B inh 35.5µM*.
For COc1ccc(C)cc1-n1nnc(C(=O)Nc2ccc(Br)cc2)c1C the results were KDM5B inh inactive.
Screening CC(=O)N1CCC(N2CC(Oc3cccc(C(=O)NCC4CC4)c3)C2)CC1 returned KDM5B inh inactive.
O=C(c1cc(S(=O)(=O)N2CCCCC2)ccc1Cl)N1CCN(c2ccccn2)CC1 was read as KDM5B inh inactive.
Screening Cc1cc(S(=O)(=O)Nc2cccc(-c3ccc(N4CCOCC4)nn3)c2)c(C)cc1Cl returned KDM5B inh inactive.
Screening Cc1nc2c(c(-c3ccc(Cl)cc3)n1)CN(C(=O)c1cccnc1)CC2 returned KDM5B inh inactive.
Cc1ccc(-c2nc(-c3nnn4c3COC(c3ccc(C)cc3)C4)no2)cc1 (centres undefined) was read as KDM5B inh inactive.
N#Cc1ccc(CN2C[C@@H]3C(=O)N(CCN4CCc5ccccc5C4)C(=O)[C@@H]3C2)cc1 was read as KDM5B inh 25.1µM*.
CC(=O)Nc1cccc(-c2ccc3c(n2)c(=O)ncn3Cc2ccccc2)c1 was read as KDM5B inh inactive.
`CN1CCN(CCCNC(=O)CCC[C@@H]2[C@H]3CCCN4CCC[C@@H](CN2Cc2ccccc2)[C@@H]34)CC1` gave KDM5B inh inactive.
For Cc1c(CC(=O)NC(C)C2CC2)c2c(n1Cc1ccccc1F)CCCC2=O (centres undefined) the results were KDM5B inh inactive.
COc1cccc(OC)c1C(=O)Oc1cc(C)c2c(c1)O/C(=C\c1ccncc1)C2=O was read as KDM5B inh inactive.
COc1ccc(-n2ccnc2CN(C)Cc2cc(C(C)C)on2)cc1 was read as KDM5B inh inactive.
O=C(Nc1cccc(-c2ccc(N3CCOCC3)nn2)c1)Nc1cccc(C(F)(F)F)c1 was read as KDM5B inh inactive.
Screening COc1cccc([S+](=O)([O-])N2CCCC3(COc4ccccc4C(=O)N3)C2)c1 (centres undefined) returned KDM5B inh 25.1µM*.
`Cn1cc(CC(=O)NCc2ccc(F)cc2)c2ccccc21` gave KDM5B inh inactive.
For COc1ccc(C(=O)NCCc2ncc(C)n2C2CC2)cn1 the results were KDM5B inh inactive.
COc1ccc(-c2nc(CN3CCC(CO)CC3)c(C)o2)c2ccccc12 was read as KDM5B inh 25.1µM*.
`CNC(=O)N1CCC(C2CCN(S(=O)(=O)c3ccc(F)cc3)C2)CC1` (centres undefined) gave KDM5B inh inactive.
N=C1C(c2nc3ccccc3c(=O)[nH]2)=C(O)CN1c1ccc(Cl)cc1Cl was read as KDM5B inh inactive.
CCOc1ccc2c(c1)O/C(=C\c1ccc(OS(C)(=O)=O)c(OC)c1)C2=O was read as KDM5B inh inactive.
O=C(c1cnc(N2CCOCC2)c2ccccc12)N1CCN(Cc2ccccc2)CC1 was read as KDM5B inh inactive.
`CCOCCCC(=O)N(C)Cc1cccc(OC)c1` gave KDM5B inh inactive.
CC(C)CN(C(=O)CC1COc2ccc(C(=O)N(C)C)cc2N1C)C1CC1 (centres undefined) was read as KDM5B inh inactive.
`O=C(CCc1c[nH]c2ccccc12)OCC(=O)N1CCCCCC1` gave KDM5B inh inactive.
For CC(=O)NCC(=O)N1CC[C@@H]2COCCN(Cc3ccccc3)[C@@H]2C1 the results were KDM5B inh inactive.
Screening COc1ccc(-c2ccnc(N[C@H]3CO[C@H]4[C@@H]3OC[C@@H]4NS(=O)(=O)c3ccc4ccccc4c3)n2)cc1 returned KDM5B inh inactive.
`CCN(Cc1nc2ccccc2c(=O)[nH]1)C(=O)Cc1csc(-c2ccc(OC)cc2)n1` gave KDM5B inh inactive.
Screening Cc1ccccc1-c1noc(-c2ccc(Br)cc2)n1 returned KDM5B inh inactive.
Screening COC(=O)c1ccc(NC(=O)N2CCC3(CC2)CC(N2CCCC2)CCO3)cc1 (centres undefined) returned KDM5B inh inactive.
COc1cccc(CNC(=O)Cn2c(C)cc3nc4n(c(=O)c32)CCCCC4)c1 was read as KDM5B inh inactive.
`CNc1ccc(-c2noc([C@@H]3CCCN3Cc3cnc4ccccc4c3)n2)cn1` gave KDM5B inh inactive.
For CC(=O)NC1=NN(C(C)=O)C(c2cccc(OCc3ccccc3F)c2)S1 (centres undefined) the results were KDM5B inh inactive.
For c1csc(-c2ccnc(N[C@H]3CO[C@H]4[C@@H]3OC[C@@H]4NCC3CCCCC3)n2)c1 the results were KDM5B inh 39.8µM*.
For Clc1ccc(Oc2cccc(CN3CCN(C4CCNC4)CC3)c2)cc1 (centres undefined) the results were KDM5B inh 15.8µM*.
For Cc1cc(N2CCOCC2)nc(Nc2ccc(NC(=O)Nc3cccc(Cl)c3)cc2)n1 the results were KDM5B inh inactive.
CC(C)C[C@@H]1N[C@H](C(=O)NC(C)C)Cc2cn(Cc3ccncc3)c3cccc1c23 was read as KDM5B inh inactive.
`CCC(C)(C)C1CCC(NC(=O)CNC(=O)CNC(C)=O)CC1` (centres undefined) gave KDM5B inh inactive.
For COc1ccc(-c2cc(N3CCC(NC(=O)Cc4ccccc4OC)CC3)n[nH]2)cc1 the results were KDM5B inh inactive.
`Cc1ccc(-c2nc(CN3CCCC3c3cccs3)co2)c(C)c1` (centres undefined) gave KDM5B inh inactive.
`Cn1c(=O)n(CC(=O)O)c(=O)c2c3c(sc21)COC(C)(C)C3` gave KDM5B inh inactive.
Screening O=C(NCCCN1CCOCC1)C1CN(S(=O)(=O)c2ccccc2)CC12CCCCC2 (centres undefined) returned KDM5B inh inactive.
COC(=O)c1ccc(CNC(=O)C2Cc3ccc(C)cc3S2)cc1 (centres undefined) was read as KDM5B inh inactive.
Cc1ccc2c(C(=O)NCCN3CCCCC3)cc(NC(=O)C(C)C)cc2n1 was read as KDM5B inh 22.4µM*.
COc1ccc(CCNC(=O)c2cc3c(N4CCCC4)nc(C)cn3n2)cc1OC was read as KDM5B inh inactive.
For NC(=O)[C@H](Cc1ccc(O)cc1)NC(=O)C1=C[C@@H](NC(=O)c2ccc(F)c(Cl)c2)[C@@H](O)[C@H](O)C1 the results were KDM5B inh inactive.
